{
  "source": "PubChem BioAssay (NCATS)",
  "note": "Values joined by “and” are separate entries in the source; they are usually repeats but may differ in a detail not shown here. Identical values can stand only once. Inconclusive results are not listed. A number with no mark means an inactive call. Active and inactive are the calls of the source. The call rests on the fitted dose curve; in most records, active means well fitted inhibition curve with a large enough effect; inconclusive means small, poorly fitted or top-dose-only effect; inactive means flat fitted curve, though single readings scatter. On the % scale 0 is the no-effect control and ±100 the full control effect; potency means the concentration at half of the fitted maximal effect.",
  "data": [
    {"system": "KB-3-1", "experiment": "Cytotoxic Profiling of Annotated Libraries Using Quantitative High-Throughput Screening (AID 1296008); further: nearly all actives have a fitted effect of over 60% in size", "conditions": "Five cell lines viability, CellTiter-Glo ATP luminescence, 48-72 h; max response: stronger effect = lower value", "from_the_text": "Cell-based phenotypic screening is a commonly used approach to discover biological pathways, novel drug targets, chemical probes and high-quality hit-to-lead molecules. Many hits identified from high-throughput screening campaign are ruled out through a series of follow-up potency, selectivity/specificity, and cytotoxicity assays. Prioritization of molecules with little or no cytotoxicity for a more in-depth downstream evaluation influence the future direction of projects, so cytotoxicity profiling of the screening libraries at early stage is essential for increasing the likelihood of candidate success. […] For the annotated library, we also examined the primary targets and mechanistic pathways regularly associated with cell death. To our knowledge, this is the first study to use high-throughput screening to profile large libraries for cytotoxicity assessment in both normal and cancer cell lines. In summary, the results generated here constitutes a valuable resource for the scientific community and provides insight on identifying cytotoxic compounds with particular mechanisms of action, and prioritizing compounds with suitable cytotoxicity profile for further evaluation.\nA pintool (Kalypsys) was used to transfer 23 nL of compound solution to the 1536-well assay plates. After 48 or 72 hr incubation at 37 degree Celsius, 5% CO2 and 95% humidity, 2.5 uL of CellTiter-Glo (Promega) was dispensed into each well using a dispenser (Aspect Automation, St. Paul, MN) with solenoid valves (Lee Valves, Westbrook CT). Plates were left at room temperature for 10 min before imaging the ATP-coupled luminescence using a ViewLux microplate imager (PerkinElmer, Waltham, MA).", "values": [
      {"smiles": "CCC[C@@H]1C[C@@H](C(=O)N[C@@H]([C@H]2O[C@H](SC)[C@H](O)[C@@H](O)[C@H]2O)[C@@H](C)O)N(C)C1", "max response": "-5.54%"},
      {"smiles": "CN(C)CCc1c[nH]c2ccc(Cn3cncn3)cc12", "max response": "8.57%", "outcome": "inactive"},
      {"smiles": "O=Nc1c(-c2c(O)[nH]c3cc(Br)ccc23)[nH]c2ccccc12", "Potency": "13.2 µM (active)"},
      {"smiles": "COc1ccccc1N1CCN(CCN(C(=O)C2CCCCC2)c2ccccn2)CC1", "max response": "-8.11% and 2.92%"},
      {"smiles": "CN(c1nccc(=O)[nH]1)C1CCN(c2nc3ccccc3n2Cc2ccc(F)cc2)CC1", "outcome": "inactive", "max response": "1.53%"},
      {"smiles": "CC[C@]1(O)C[C@H]2CN(CCc3c([nH]c4ccccc34)[C@@](C(=O)OC)(c3cc4c(cc3OC)N(C=O)[C@H]3[C@@](O)(C(=O)OC)[C@H](OC(C)=O)[C@]5(CC)C=CCN6CC[C@]43[C@@H]65)C2)C1", "Potency": "1.7 nM (active) and 1.84 µM (active)"},
      {"smiles": "C[C@@H](c1ncncc1F)[C@](O)(Cn1cncn1)c1ccc(F)cc1F", "max response": "-4.61%"},
      {"smiles": "CCCS(=O)c1ccc2nc(NC(=O)OC)[nH]c2c1", "note": "(stereo unspecified)", "Potency": "20.6 µM (active)"},
      {"smiles": "CCCCCCCCCCCCCCCCCCCCCCO", "max response": "-15.7% and 8.97%"},
      {"smiles": "Cc1c(OCC(F)(F)F)ccnc1CS(=O)c1nc2ccccc2[nH]1", "note": "(stereo unspecified)", "max response": "-13.1% and -5.17%"},
      {"smiles": "Cn1c(NCCN(CCO)CCCc2ccc([N+](=O)[O-])cc2)cc(=O)n(C)c1=O", "max response": "3.71% and -8.99%"},
      {"smiles": "CCCCC(CC)COC(=O)C(C#N)=C(c1ccccc1)c1ccccc1", "note": "(stereo unspecified)", "outcome": "inactive"},
      {"smiles": "Cc1cc(Cl)ccc1OCCCC(=O)NO", "outcome": "inactive"},
      {"smiles": "CN(C)CCCC1(c2ccc(F)cc2)OCc2cc(C#N)ccc21", "note": "(stereo unspecified)", "max response": "-8.3% and 1.59%"},
      {"smiles": "COc1cc(OC)c(C(=O)CCCN2CCCC2)c(OC)c1", "max response": "-2.3% and 3.48%"},
      {"smiles": "C[C@H](Cc1ccc(O)c(O)c1)[C@@H](C)Cc1ccc(O)c(O)c1", "max response": "-9.31% and -6.61%"},
      {"smiles": "Nc1ccc(S(N)(=O)=O)cc1", "max response": "4.1% and 2.9%"},
      {"smiles": "Nc1cc(C(Cl)=C(Cl)Cl)c(S(N)(=O)=O)cc1S(N)(=O)=O", "max response": "-2.94% and -17.4%"},
      {"smiles": "Nc1ncn([C@H]2C[C@H](O)[C@@H](CO)O2)c(=O)n1", "outcome": "inactive", "max response": "9.32%"},
      {"smiles": "COc1ccc2cc([C@H](C)C(=O)O)ccc2c1", "max response": "11.2% and 5.36% and -1.1%"},
      {"smiles": "Oc1ccc(-c2nc(-c3ccc(F)cc3)c(-c3ccncc3)[nH]2)cc1", "outcome": "inactive"},
      {"smiles": "c1cnc2cc3c(cc2n1)C1CNCC3C1", "max response": "3.64% and -1.73%", "outcome": "inactive"},
      {"smiles": "Cc1nc(Nc2ncc(C(=O)Nc3c(C)cccc3Cl)s2)cc(N2CCN(CCO)CC2)n1", "max response": "-28.1%"},
      {"smiles": "CC(C)c1nc(CN(C)C(=O)N[C@H](C(=O)N[C@@H](Cc2ccccc2)C[C@H](O)[C@H](Cc2ccccc2)NC(=O)OCc2cncs2)C(C)C)cs1", "max response": "-5.85% and -8.86% and 1.74%"},
      {"smiles": "CC1(C)NC(=O)N(c2ccc([N+](=O)[O-])c(C(F)(F)F)c2)C1=O", "max response": "2.37% and -24.9%"},
      {"smiles": "Cc1ccc(C)c(OCCCC(C)(C)C(=O)O)c1", "max response": "8.09% and 8.97%"},
      {"smiles": "N[C@@H](Cc1cc(I)c(Oc2cc(I)c(O)c(I)c2)c(I)c1)C(=O)O", "max response": "-0.982% and 2.52%", "outcome": "inactive"},
      {"smiles": "CC(C)c1ccc2oc3nc(N)c(C(=O)O)cc3c(=O)c2c1", "outcome": "inactive", "max response": "-4.86%"},
      {"smiles": "COC1=C(OC)C(=O)C(CCCCCCCCCCO)=C(C)C1=O", "max response": "-4.5% and -1.13%"},
      {"smiles": "O=C(CCc1ccc(O)cc1)c1c(O)cc(O)cc1O", "outcome": "inactive"},
      {"smiles": "CC(=O)Nc1ccc(O)cc1", "max response": "23.8% and 2.6%"},
      {"smiles": "Cc1cc(C2CCCCC2)n(O)c(=O)c1", "max response": "-16.3%"},
      {"smiles": "C[C@]12CCC(=O)C=C1CC[C@@H]1[C@H]2[C@@H](O)C[C@@]2(C)[C@H]1CC[C@]2(O)C(=O)CO", "max response": "33.4%"},
      {"smiles": "Cc1nccn1CC1CCc2c(c3ccccc3n2C)C1=O", "note": "(stereo unspecified)", "max response": "-3.61% and -19.2%", "outcome": "inactive"}
    ]}
  ]
}
